# Measured values as given in ChEMBL document CHEMBL2218924, “A broad activity screen in support of a chemogenomic map for kinase signalling research and drug discovery” (Biochem J, 2013).
# Tests used:
# [1] = biological target: Tyrosine-protein kinase SYK (Homo sapiens) (UniProt P43405); conditions: at 10 µM
# [2] = biological target: T1, Mitogen-activated protein kinase kinase kinase 7 (Homo sapiens) (UniProt O43318); conditions: at 1 µM
# T1 sequence (whole entry): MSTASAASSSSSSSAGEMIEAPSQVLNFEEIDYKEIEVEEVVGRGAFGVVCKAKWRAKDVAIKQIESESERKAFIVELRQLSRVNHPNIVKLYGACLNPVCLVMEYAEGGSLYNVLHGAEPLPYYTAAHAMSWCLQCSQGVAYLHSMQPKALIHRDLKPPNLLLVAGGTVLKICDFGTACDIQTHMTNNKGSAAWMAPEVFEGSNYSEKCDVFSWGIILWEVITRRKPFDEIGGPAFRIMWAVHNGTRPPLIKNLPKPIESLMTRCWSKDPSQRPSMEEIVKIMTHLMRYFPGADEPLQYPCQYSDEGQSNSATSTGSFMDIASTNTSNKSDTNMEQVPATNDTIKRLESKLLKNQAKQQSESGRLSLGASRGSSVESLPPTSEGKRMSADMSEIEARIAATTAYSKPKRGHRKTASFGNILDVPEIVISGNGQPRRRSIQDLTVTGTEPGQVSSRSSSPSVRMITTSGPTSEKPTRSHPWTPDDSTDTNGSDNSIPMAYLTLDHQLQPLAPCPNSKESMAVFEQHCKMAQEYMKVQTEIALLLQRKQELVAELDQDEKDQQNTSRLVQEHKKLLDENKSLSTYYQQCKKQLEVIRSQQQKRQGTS
# [3] = biological target: T1, Mitogen-activated protein kinase kinase kinase 7 (Homo sapiens); conditions: at 10 µM
# [4] = biological target: T2, Serine/threonine-protein kinase TAO1 (Homo sapiens) (UniProt Q7L7X3); conditions: at 1 µM
# T2 sequence (whole entry): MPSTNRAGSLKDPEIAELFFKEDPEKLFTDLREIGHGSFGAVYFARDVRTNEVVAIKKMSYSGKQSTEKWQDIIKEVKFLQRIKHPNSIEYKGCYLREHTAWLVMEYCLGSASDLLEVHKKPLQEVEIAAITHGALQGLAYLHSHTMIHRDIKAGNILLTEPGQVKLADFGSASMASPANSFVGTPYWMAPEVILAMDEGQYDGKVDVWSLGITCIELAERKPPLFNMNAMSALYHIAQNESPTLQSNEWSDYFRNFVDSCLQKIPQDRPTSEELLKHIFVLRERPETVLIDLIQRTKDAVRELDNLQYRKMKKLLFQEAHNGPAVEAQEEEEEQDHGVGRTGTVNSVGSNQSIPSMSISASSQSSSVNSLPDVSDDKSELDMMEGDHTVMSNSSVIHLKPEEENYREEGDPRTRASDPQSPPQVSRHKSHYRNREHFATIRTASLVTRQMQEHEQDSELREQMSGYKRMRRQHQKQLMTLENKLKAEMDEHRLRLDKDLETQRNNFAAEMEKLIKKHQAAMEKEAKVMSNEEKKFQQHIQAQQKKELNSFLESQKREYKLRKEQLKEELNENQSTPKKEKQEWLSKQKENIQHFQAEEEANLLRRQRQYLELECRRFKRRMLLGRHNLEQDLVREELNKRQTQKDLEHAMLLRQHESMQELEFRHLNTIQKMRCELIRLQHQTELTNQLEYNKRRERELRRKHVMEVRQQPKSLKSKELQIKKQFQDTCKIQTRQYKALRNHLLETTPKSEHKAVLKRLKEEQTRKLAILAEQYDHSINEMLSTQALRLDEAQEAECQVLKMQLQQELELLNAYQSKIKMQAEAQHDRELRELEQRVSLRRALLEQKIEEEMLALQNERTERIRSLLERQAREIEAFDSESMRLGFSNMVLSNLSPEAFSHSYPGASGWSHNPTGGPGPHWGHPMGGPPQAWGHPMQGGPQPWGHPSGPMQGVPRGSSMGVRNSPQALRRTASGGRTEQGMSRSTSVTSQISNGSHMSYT
# [5] = biological target: T2, Serine/threonine-protein kinase TAO1 (Homo sapiens); conditions: at 10 µM
# [6] = biological target: T3, Serine/threonine-protein kinase TAO2 (Homo sapiens) (UniProt Q9UL54); conditions: at 10 µM
# T3 sequence (whole entry): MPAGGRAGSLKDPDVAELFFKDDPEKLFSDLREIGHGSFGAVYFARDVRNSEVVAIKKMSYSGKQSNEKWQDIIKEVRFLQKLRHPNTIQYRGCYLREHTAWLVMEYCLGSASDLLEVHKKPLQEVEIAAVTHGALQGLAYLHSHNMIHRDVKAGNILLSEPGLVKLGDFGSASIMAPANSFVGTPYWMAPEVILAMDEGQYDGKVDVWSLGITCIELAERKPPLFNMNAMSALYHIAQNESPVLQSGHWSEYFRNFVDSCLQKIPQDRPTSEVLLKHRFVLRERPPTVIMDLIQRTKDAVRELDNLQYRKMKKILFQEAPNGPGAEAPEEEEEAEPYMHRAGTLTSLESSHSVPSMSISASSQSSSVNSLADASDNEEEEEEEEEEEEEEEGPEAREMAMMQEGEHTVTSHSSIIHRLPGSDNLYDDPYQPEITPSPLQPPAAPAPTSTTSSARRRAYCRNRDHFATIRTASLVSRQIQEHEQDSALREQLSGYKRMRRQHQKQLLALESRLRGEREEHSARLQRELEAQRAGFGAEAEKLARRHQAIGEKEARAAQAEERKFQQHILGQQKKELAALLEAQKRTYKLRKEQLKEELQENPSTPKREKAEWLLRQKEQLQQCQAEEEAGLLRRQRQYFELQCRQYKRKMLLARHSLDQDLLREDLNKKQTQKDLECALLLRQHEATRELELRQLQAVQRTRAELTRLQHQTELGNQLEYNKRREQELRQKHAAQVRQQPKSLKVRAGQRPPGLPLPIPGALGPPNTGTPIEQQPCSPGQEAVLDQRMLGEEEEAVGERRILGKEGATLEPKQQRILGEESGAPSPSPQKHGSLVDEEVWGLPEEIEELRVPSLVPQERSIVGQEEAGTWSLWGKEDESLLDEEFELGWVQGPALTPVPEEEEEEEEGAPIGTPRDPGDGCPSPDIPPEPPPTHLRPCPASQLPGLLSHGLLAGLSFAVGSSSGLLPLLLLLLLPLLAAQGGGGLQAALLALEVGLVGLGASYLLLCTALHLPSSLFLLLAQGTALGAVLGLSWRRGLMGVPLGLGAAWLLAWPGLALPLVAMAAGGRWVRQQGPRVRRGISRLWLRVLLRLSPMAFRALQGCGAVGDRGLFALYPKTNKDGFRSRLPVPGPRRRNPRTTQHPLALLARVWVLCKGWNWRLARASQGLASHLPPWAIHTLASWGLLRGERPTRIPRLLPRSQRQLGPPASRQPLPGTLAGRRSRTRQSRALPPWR
# [7] = biological target: T4, Serine/threonine-protein kinase TAO3 (Homo sapiens) (UniProt Q9H2K8); conditions: at 1 µM
# T4 sequence (whole entry): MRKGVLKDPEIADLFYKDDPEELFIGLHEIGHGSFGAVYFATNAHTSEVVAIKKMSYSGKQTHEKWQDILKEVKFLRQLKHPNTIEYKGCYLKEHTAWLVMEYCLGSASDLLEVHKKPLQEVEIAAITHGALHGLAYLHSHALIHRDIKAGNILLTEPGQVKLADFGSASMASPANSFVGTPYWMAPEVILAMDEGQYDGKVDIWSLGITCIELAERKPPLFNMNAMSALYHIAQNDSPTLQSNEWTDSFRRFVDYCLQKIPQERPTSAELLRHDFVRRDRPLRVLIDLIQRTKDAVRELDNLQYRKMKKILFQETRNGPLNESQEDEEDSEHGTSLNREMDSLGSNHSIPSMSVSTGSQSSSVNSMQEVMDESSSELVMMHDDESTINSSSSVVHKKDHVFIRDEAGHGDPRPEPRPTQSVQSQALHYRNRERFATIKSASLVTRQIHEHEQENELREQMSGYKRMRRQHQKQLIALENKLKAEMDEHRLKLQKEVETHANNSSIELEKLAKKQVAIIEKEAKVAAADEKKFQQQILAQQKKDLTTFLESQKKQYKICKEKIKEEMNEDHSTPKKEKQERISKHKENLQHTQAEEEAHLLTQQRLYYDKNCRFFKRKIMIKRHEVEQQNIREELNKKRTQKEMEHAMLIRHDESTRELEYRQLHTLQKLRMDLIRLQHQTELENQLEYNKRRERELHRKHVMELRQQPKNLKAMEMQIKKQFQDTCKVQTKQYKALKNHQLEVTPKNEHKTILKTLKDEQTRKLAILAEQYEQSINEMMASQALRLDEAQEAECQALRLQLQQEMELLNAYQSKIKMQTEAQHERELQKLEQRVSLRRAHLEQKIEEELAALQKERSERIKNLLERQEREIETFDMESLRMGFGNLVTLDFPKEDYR
# [8] = biological target: T4, Serine/threonine-protein kinase TAO3 (Homo sapiens); conditions: at 10 µM
# [9] = biological target: T5, Serine/threonine-protein kinase TBK1 (Homo sapiens) (UniProt Q9UHD2); conditions: at 1 µM
# T5 sequence (whole entry): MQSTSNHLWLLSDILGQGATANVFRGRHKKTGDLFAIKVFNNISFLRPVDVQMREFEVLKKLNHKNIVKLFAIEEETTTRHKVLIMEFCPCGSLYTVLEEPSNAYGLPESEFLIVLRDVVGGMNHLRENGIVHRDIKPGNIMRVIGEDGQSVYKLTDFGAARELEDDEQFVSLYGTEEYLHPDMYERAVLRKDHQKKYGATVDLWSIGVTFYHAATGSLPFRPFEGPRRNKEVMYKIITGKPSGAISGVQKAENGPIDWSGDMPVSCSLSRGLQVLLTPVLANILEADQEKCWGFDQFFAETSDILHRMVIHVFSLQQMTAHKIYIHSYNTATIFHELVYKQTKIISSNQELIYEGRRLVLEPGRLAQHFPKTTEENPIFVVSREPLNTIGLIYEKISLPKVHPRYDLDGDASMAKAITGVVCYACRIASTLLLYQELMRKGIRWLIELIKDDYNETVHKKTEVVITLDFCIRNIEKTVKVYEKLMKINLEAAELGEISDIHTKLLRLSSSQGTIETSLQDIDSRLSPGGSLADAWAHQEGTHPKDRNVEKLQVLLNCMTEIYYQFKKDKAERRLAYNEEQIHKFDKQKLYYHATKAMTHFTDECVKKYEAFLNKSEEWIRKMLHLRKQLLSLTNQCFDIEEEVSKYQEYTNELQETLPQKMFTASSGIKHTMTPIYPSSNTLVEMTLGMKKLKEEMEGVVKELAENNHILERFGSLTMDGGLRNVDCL
structure (smiles),measurement,setting,value
c1ccc2c(-c3ccncc3)c[nH]c2c1,residual activity,[1],92%
same,residual activity,[2],85%
same,residual activity,[3],85%
same,residual activity,[4],100%
same,residual activity,[5],66%
same,residual activity,[6],85%
same,residual activity,[7],98%
same,residual activity,[8],72%
same,residual activity,[9],65%
